KB-3-1 cytotox – qHTS assay for MDR1-selective chemotherapeutics: Primary screen using the parental adenocarcinoma cell KB-3-1. KB-3-1 viability, CellTiter-Glo ATP luminescence, 72 h. Potency, µM (doses to about 46.1 µM), most hits filed as cytotoxic. actives 1.4% (n = 400,000). AID 1347075, 2019; note: nearly all actives have a fitted effect of over 60% in size
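Here the drug-naive KB-3-1 line serves as comparator for MDR sub-line selectivity; cells received compound titrations, 72 h at 37 °C, then CellTiter-Glo readout.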
TDP1 cell CPT – qHTS for Inhibitors of human tyrosyl-DNA phosphodiesterase 1 (TDP1): qHTS in cells in presence of CPT. chicken DT40 Tdp1-/-;hTDP1 cells + 20 nM CPT, ATP luminescence, 48 h. Potency, µM (highest dose often 46.2 µM), most hits filed as inhibitors. actives 12% (n = 420,000); note: nearly all actives have a fitted effect of over 55% in size
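Chicken DT40 Tdp1-/- cells stably complemented with human TDP1 were seeded at 400 cells/well in medium containing 20 nM camptothecin, exposed to pin-transferred compounds, and grown at 37 °C for at least 48 hr. Viability was read as ATP luminescence.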
TDP1 cell noCPT – qHTS for Inhibitors of human tyrosyl-DNA phosphodiesterase 1 (TDP1): qHTS in cells in absence of CPT | DT40 Tdp1-/- hTDP1 cells, no CPT, ATP luminescence, 48 h | Potency, µM (highest dose often 46.2 µM), usual class: inhibitors | actives 15% (n = 420,000) | AID 686978, 2013; note: nearly all actives have a fitted effect of over 55% in size
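Cells were dispensed at 400 per well, compounds added by pin tool, plates incubated ≥48 hr at 37 °C, then CellTiter-Glo added for 30 min at room temperature before luminescence reading. Line: DT40 Tdp1-/- complemented with hTDP1; camptothecin omitted.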
KB-V1 MDR tox – qHTS assay for MDR1-selective chemotherapeutics: Primary screen using the drug-selected MDR subline cells KB-V1 | KB-V1 MDR cells viability, CellTiter-Glo, 72 h | Potency, µM (highest dose often 46.1 µM), most hits filed as cytotoxic | actives 3.4% (n = 400,000); note: nearly all actives have a fitted effect of over 60% in size
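In this primary screen, KB-V1 cells overexpressing P-gp are incubated with library compounds (lowest to highest concentration) for 72 h at 37 degrees C before a luminescent ATP viability read.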
HT1080-NT tox – qHTS for induction of synthetic lethality in tumor cells producing 2HG: qHTS for the HT-1080-NT fibrosarcoma cell line. HT-1080-NT fibrosarcoma viability, CellTiter-Glo ATP luminescence, 48 h. Potency, µM (doses to about 46.1 µM), most hits filed as cytotoxic. actives 1.6% (n = 360,000);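 note: NT is the 2HG producing partner of a matched IDH1 knockdown line; nearly all actives have a fitted effect of over 55% in size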
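Read-out is CellTiter-Glo luminescence after 10 minutes at room temperature, following 48 hours' compound treatment of HT-1080-NT cells (750 cells/well, RPMI, 5% FBS, 37 degrees C).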
HT1080 IDH1KD tx – qHTS for induction of synthetic lethality in tumor cells producing 2HG: qHTS for the HT-1080-IDH1KD cell line | HT-1080 IDH1 knockdown viability, ATP luminescence, 48 h | Potency, µM (doses to about 46.1 µM), usual class: cytotoxic | actives 2% (n = 360,000) | AID 686971, 2013
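Knockdown cells (IDH1KD HT-1080) received compounds 2 h after plating at 750 cells/well and were kept 48 h at 37 °C in 5% FBS RPMI. A CellTiter-Glo luminescence read gave % activity for curve fitting.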
Of the large screens only hits and unclear results are named; the others gave an inactive call. A selection: hits, their analogues and other compounds. The true share with any hit is near 19%. Calls come from the whole dose curve; as a rule, active = well fitted curve in the direction sought with a large enough effect; inconclusive = small, poorly fitted or top-dose-only effect, or another doubt; inactive = no such curve, though single readings can be large; an effect the other way counts as inactive or inconclusive.

CSc1ncc(C(=O)N2CCN(c3cccc(C(F)(F)F)c3)CC2)c(C)n1	TDP1 cell CPT inconclusive, TDP1 cell noCPT 18.4µM (no result: HT1080-NT tox, HT1080 IDH1KD tx)
c1ccc(-c2sc3ccccc3c2-c2ccc(OCCN3CCCC3)cc2)cc1	KB-3-1 cytotox inconclusive, TDP1 cell CPT 20.6µM, TDP1 cell noCPT 14.6µM, KB-V1 MDR tox inconclusive, HT1080-NT tox inconclusive
CCC1C/C(=C\c2cc(OC)c(OC)cc2OC)C(=O)/C(=C/c2cc(OC)c(OC)cc2OC)C1 (configuration not stated)	KB-3-1 cytotox inconclusive, TDP1 cell CPT inconclusive, TDP1 cell noCPT 13µM, HT1080-NT tox 13µM, HT1080 IDH1KD tx 21µM
O=C(Nc1ccc(N2CCCC2)c(Cl)c1)c1ccc([N+](=O)[O-])cc1	none
CN1CCN(C(=S)c2cn(Cc3ccccc3)c3ccccc23)CC1	TDP1 cell CPT inconclusive, KB-V1 MDR tox inconclusive
COC(=O)C[C@H]1C=C[C@@H](NS(=O)(=O)c2ccccc2)[C@@H](CO)O1	none
O=C(Nc1cccc(Br)c1)N1CCN2CCCCC2C1 (configuration not stated)	TDP1 cell noCPT inconclusive (no result: KB-3-1 cytotox, KB-V1 MDR tox, HT1080-NT tox, HT1080 IDH1KD tx)
COc1ccc(-c2c(C)nc(N)nc2-c2ccc(OCc3ccc(C)cc3)cc2O)cc1OC	TDP1 cell CPT inconclusive, TDP1 cell noCPT 5.8µM, KB-V1 MDR tox 2.31µM
Cc1ccccc1Cn1c(=O)n(Cc2ccco2)c(=O)c2ccccc21	TDP1 cell CPT 15µM, TDP1 cell noCPT inconclusive, KB-V1 MDR tox inconclusive
CC(O)(CS(=O)(=O)Cc1ccccc1)C(=O)Nc1ccc(C(F)(F)F)cc1 (configuration not stated)	KB-V1 MDR tox 20.6µM, HT1080 IDH1KD tx inconclusive
CCOC(=O)c1cc(-c2cccc([N+](=O)[O-])c2)nc2[nH]c(=O)[nH]c(=O)c12	TDP1 cell noCPT 23µM
O=C(CSc1nc(N2CCCCC2)nc(N2CCCCC2)n1)c1ccccc1	TDP1 cell CPT inconclusive, TDP1 cell noCPT inconclusive, KB-V1 MDR tox inconclusive
Cc1nn(Cc2c(F)c(F)c(F)c(F)c2F)c(C)c1NC(=O)c1ccc(COc2cc(Cl)ccc2Cl)cc1	TDP1 cell CPT inconclusive, TDP1 cell noCPT inconclusive, KB-V1 MDR tox inconclusive
Cc1cc(=O)n2[nH]c(C)c(-c3ccc(Cl)cc3)c2n1	TDP1 cell CPT 23µM, TDP1 cell noCPT inconclusive, KB-V1 MDR tox inconclusive, HT1080-NT tox inconclusive
O=C(NC1CCCC1)c1ccc2c(c1)N(Cc1c(F)cccc1Cl)C(=O)c1ccccc1S2	TDP1 cell CPT 16µM, TDP1 cell noCPT 16µM (no result: HT1080-NT tox, HT1080 IDH1KD tx)
CCOC(=O)C1=C(C)NC(=O)NC1c1ccc(-c2ccc(Cl)cc2)o1 (configuration not stated)	KB-3-1 cytotox inconclusive, TDP1 cell noCPT inconclusive, KB-V1 MDR tox 21µM, HT1080 IDH1KD tx inconclusive
CCC(C)N1C(=O)S/C(=C/c2ccc(N3CCOCC3)cc2C)C1=O (configuration not stated)	TDP1 cell CPT 21µM, TDP1 cell noCPT 23µM
O=C(O)C1C2C=CC(C2)C1C(=O)NCc1ccc(Cl)cc1Cl (configuration not stated)	none
Cc1nn(-c2ccccc2)c2nc(-c3ccncc3)cc(C(=O)NCc3ccco3)c12	KB-3-1 cytotox inconclusive, TDP1 cell CPT inconclusive, TDP1 cell noCPT 18µM, KB-V1 MDR tox inconclusive, HT1080-NT tox inconclusive, HT1080 IDH1KD tx inconclusive
CC1C(=O)N(Cc2cn(CCC3OCCCO3)nn2)CCS(=O)(=O)N1Cc1ccc(-c2ccc(Cl)nc2)cc1 (configuration not stated)	TDP1 cell CPT inconclusive, TDP1 cell noCPT inconclusive
CCc1ccc(NC(=O)Cn2c(=O)n(Cc3ccco3)c(=O)c3oc4ccccc4c32)cc1	none (no result: HT1080-NT tox, HT1080 IDH1KD tx)
COCCNC(=O)c1ccc2c(c1)N(Cc1c(F)cccc1Cl)C(=O)c1ccccc1S2	TDP1 cell noCPT 21µM (no result: HT1080-NT tox, HT1080 IDH1KD tx)
COc1cc(-c2noc(C)n2)cc(OC)c1OC	none
CC1CC(C)CN(S(=O)(=O)c2ccc(C(=O)OCC(=O)Nc3ccccc3)cc2)C1 (configuration not stated)	none
CC(C)C(=O)N1CCN(c2ccc(NC(=O)c3ccc(Br)o3)cc2)CC1	TDP1 cell CPT inconclusive, HT1080-NT tox inconclusive
CCN(CC)C(=O)c1ccc2c(c1)N(Cc1c(F)cccc1Cl)C(=O)c1ccccc1S2	TDP1 cell CPT inconclusive, TDP1 cell noCPT inconclusive (no result: HT1080-NT tox, HT1080 IDH1KD tx)
CC1CCc2nn(CC(=O)Nc3ccccc3Cl)cc2C1 (configuration not stated)	none (no result: HT1080-NT tox, HT1080 IDH1KD tx)
Cc1ccc2c(c1)c1c3n2CCN(C(=O)C2CC2)C3CCC1 (configuration not stated)	TDP1 cell CPT inconclusive, TDP1 cell noCPT inconclusive
COc1ccc(C2CC(=O)C3=C(C2)Nc2ccccc2NC3c2coc3ccccc3c2=O)cc1OC (configuration not stated)	TDP1 cell CPT 16.4µM, TDP1 cell noCPT 25.9µM
CCOc1cc(/C=C/C(=O)c2ccc3c(c2)OCCO3)ccc1OCC(=O)N(C)C	KB-3-1 cytotox inconclusive, TDP1 cell noCPT 23µM, KB-V1 MDR tox 16µM, HT1080-NT tox inconclusive, HT1080 IDH1KD tx 18µM
Cc1nc(SCC(=O)N2CCN(C(=O)c3cccs3)CC2)c2c(C)c(C)sc2n1	KB-3-1 cytotox inconclusive, TDP1 cell CPT 25.9µM, TDP1 cell noCPT 16.4µM, KB-V1 MDR tox inconclusive
Cc1cccc(CNCCn2cc(C(=O)Nc3ccccc3)nn2)c1	none (no result: KB-3-1 cytotox, KB-V1 MDR tox, HT1080-NT tox, HT1080 IDH1KD tx)
COc1ccc(NC(=O)C2CCCCN2S(=O)(=O)c2ccc(F)cc2)c(OC)c1 (configuration not stated)	KB-V1 MDR tox 5.8µM
Cc1ccc(NC(=O)C2CCCN(c3ncnc4onc(C)c34)C2)cc1Cl (configuration not stated)	TDP1 cell CPT 10.3µM, TDP1 cell noCPT 16.4µM (no result: HT1080-NT tox, HT1080 IDH1KD tx)
CN(C)N=C1c2cc(S(=O)(=O)N(C)C)ccc2-c2ccc(S(=O)(=O)N(C)C)cc21	TDP1 cell CPT 4.6µM, TDP1 cell noCPT 2.9µM
Cc1cc(=O)n2[nH]c(-c3ccc(F)cc3)cc2n1	TDP1 cell CPT inconclusive, TDP1 cell noCPT 13µM
Cc1noc(C)c1COC(=O)c1ccc(N(C)C)cc1	KB-3-1 cytotox inconclusive, KB-V1 MDR tox 4.1µM
COc1ccc(C2(c3ccc(OC)cc3)NC(=O)N(CC(=O)N(C)C)C2=O)cc1	none
Cc1cc(OC(C)C)c2c(-c3ccccc3)cc(=O)oc2c1	TDP1 cell CPT 23µM, TDP1 cell noCPT inconclusive, KB-V1 MDR tox inconclusive

Source: PubChem
